HSF1 inh – HSF1 inhibition; NIH3T3-HGL HSE-luciferase, MG132-induced, luminescence 8 h; stronger effect = lower value; activity change, negative = inhibition, % at 7.5 µM (by protocol); 0.77% of 300,000 active;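 active = more than half of replicate wells show activity change below -50%, luminescence cut by over half; inconclusive = some wells, but at most half, below -50%; inactive = no replicate well below -50%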;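 also: luciferase reports HSF-1 transcriptional activity via heat shock element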
HSF-1 act – increases HSF-1 driven luciferase reporter signal; 1.7% of 300,000 active; AID 504408; NIH3T3-HGL HSF-1 luciferase reporter, MG132, 8 h; 100% = twice DMSO control signal; activation, % at 9 µM;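 active = mean replicate activation of at least 50% with a set share of replicates each reaching 50%; inconclusive = only one of those two conditions met; inactive = mean below 50% and too few replicates reaching it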
Wnt bcat act – activates Wnt/beta-catenin signaling in a reporter cell assay | activator, plate reader | AID 743398 | activation, % at 9.35 µM | 1.2% of 300,000 active; in the data active = activation above about 30%, passing the limit was not always enough; inconclusive = no clear call, values can overlap the other calls
esBAF inh – inhibitors of esBAF chromatin remodeling in mouse ES cells | Bmi1-luciferase knock-in reporter, 24 h; 100% = twice the neutral-well signal | reporter increase, % at 12.5 µM | 2% of 350,000 active | AID 602393; in the data active = activation above about 40%; inconclusive = no clear call, values can overlap the other calls;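 also: a rise in the Bmi1 reporter signal indicates esBAF inhibition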
MITF TRPM1 HTS – activators of MITF-driven TRPM1 promoter activity in SK-MEL-5 cells; 0.75% of 300,000 active; SK-MEL-5 TRPM1-promoter luciferase, 24 h; % of positive control, neutral wells = 0; activation, % at 12.5 µM;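 active = mean activation of at least 80% with every replicate also reaching 80%; inconclusive = mean reaches 80% but some replicate falls short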
Numbers stand for hits; - = inactive; ? = inconclusive; . = no result shown. Compounds with a hit are over-represented: about 3.9% of the library has one in this group of screens.

SMILES	HSF1 inh	HSF-1 act	Wnt bcat act	esBAF inh	MITF TRPM1 HTS
Cn1c(-c2sc3cc(C(F)(F)F)cnc3c2-c2cccnc2)n[nH]c1=S	-85	-	-	-	.
O=C(C[C@H]1CC[C@H]2[C@@H](COC[C@@H](O)CN2Cc2cc(F)ccc2F)O1)N1CCc2ccccc2C1	.	.	.	-	.
COc1cc(/C=C/C(=O)NC(=O)c2ccccc2O)ccc1OC(C)=O	-	-	-	53.9	-
COCc1cn(CC[C@H]2CC[C@H](NC(=O)Nc3ccc(F)cc3)[C@H](CO)O2)nn1	.	.	.	-	.
CCCN1C[C@@H](C)[C@H](OC)CN(C)C(=O)c2cc(NC(=O)C3CCOCC3)ccc2OC[C@@H]1C	.	.	.	-	.
O=C(CS(=O)(=O)c1ccccc1)c1cc2cc(F)ccc2oc1=O	-	325	.	-	-
CC(NC(=O)CSc1nc2ccccc2c(=O)[nH]1)c1ccccc1 (configuration not stated)	-	-	.	-	-
Cc1ccc(OCC(=O)O/N=C(\N)c2ccncc2)cc1C	-	-	-	53.5	-
C[C@H](NC(=O)C[C@@H]1C[C@@H]2c3cc(NC(=O)C4CCC4)ccc3O[C@@H]2[C@H](CO)O1)c1ccccc1	.	.	.	-	.
Clc1nc2ccccc2cc1/C=N/Nc1nc2ccccc2[nH]1	-	-	63	.	-
CCc1ccc(C(=O)Nc2nc(C)cs2)s1	-	-	?	-	-
COc1ccc(C(=O)c2ccc(Cl)cc2)cc1	-	-	-	46	.
Cc1ccc(NC(=S)Nc2cc(C)on2)cc1	-	?	49	-	.
COc1ccc2cc3c(N)nn(C(=O)c4ccccc4Cl)c3nc2c1	-51	-	-	-	-
O=C(/C=C/Sc1ccccc1)c1ccc(Cl)cc1	-	161	.	.	-
CCCC(=O)Nc1ccc2c(c1)OC[C@@H](C)N(C(=O)CN(C)C)C[C@@H](C)[C@@H](OC)CN(C)C2=O	.	.	.	-	.
Cc1nc2c(nc1C)C(=O)c1ccccc1C2=O	.	.	-	.	.
CN(C)C(=O)[C@H]1[C@H](CO)[C@H]2Cn3c(ccc(C4=CCCC4)c3=O)[C@@H]1N2C	.	.	.	-	.
CSCC(=O)N1CCC(n2nccc2NC(=O)c2ccc3c(c2)OCO3)CC1	-	-	-	58.3	-
N#C/C(=C/c1cc(Br)cs1)C(=O)NCC1CCCO1 (configuration not stated)	-	-	.	.	-
Cc1cccc(-c2nnc(-c3ccc(N)cc3)o2)c1	-	-	.	-	-
Cc1noc(C)c1NC(=O)N(C)C[C@H]1OCCCC[C@@H](C)Oc2ccc(NC(=O)C3CCCCC3)cc2C(=O)N([C@H](C)CO)C[C@@H]1C	.	.	.	-	.
C[C@H]1CN([C@@H](C)CO)C(=O)c2cc(NC(=O)CCC(F)(F)F)ccc2O[C@H]1CN(C)C(=O)Nc1ccc(C(F)(F)F)cc1	.	.	.	-	.
CN1C(=O)c2cc(NC(=O)c3cccc(C(F)(F)F)c3)ccc2OC[C@@H]2O[C@H](CC(=O)NCCN3CCCC3)CC[C@H]21	.	.	.	-	.
O=C(Nc1nccs1)c1sc2ccccc2c1Cl	-	-	.	.	-
SMILES	HSF1 inh	HSF-1 act	Wnt bcat act	esBAF inh	MITF TRPM1 HTS
Cc1ccc2nc(-c3ccc(NC(=S)NC(=O)C(C)C)cc3)sc2c1	-	-	-	-	96
N/C(=N\OC(=O)COc1ccc(Br)cc1Cl)c1ccccn1	-	51	.	.	-
COCc1cc(=O)n2[nH]c(-c3cccc(Br)c3)cc2n1	-	-	.	-	-
COc1ccc(CC(=O)Nc2ccc(-c3cn4ccccc4n3)cc2)cc1	-	184	.	-	-
NC(=O)c1cc2c3ccccc3ccn2c1-c1ccccc1	-	-	?	49	-
COCC(=O)N(C)C[C@@H]1Oc2ncc(C3=CCCCC3)cc2C(=O)N([C@H](C)CO)C[C@H]1C	.	.	.	-	.
O=C(NCC[C@@H]1CC[C@H](NC(=O)c2cccnc2)[C@@H](CO)O1)Nc1ccc(F)cc1	.	.	.	-	.
Cc1c(C(=O)N2C[C@@H](C)O[C@@H](C)C2)oc2c(F)cccc12	-	-	-	69.5	-
O=C(C[C@H]1C[C@@H]2c3cc(NC(=O)C4CCOCC4)ccc3O[C@@H]2[C@H](CO)O1)NC1CCCC1	.	.	.	-	.
O=C(COC(=O)c1cccs1)c1ccccc1	-	-	.	-	-
CC(=O)Nc1cccc(-c2csc(Nc3cc(C)ccn3)n2)c1	-	-	-	48	-
CCCCn1cnc2c(SCc3ccccc3F)nc(N)nc21	.	.	-	49.7	-
COc1ccc(C(=O)CNc2ccccc2C#N)cc1	-	-	-	50	-
CC1CCN(S(=O)(=O)c2ccc3c(c2)c(=O)c(C(=O)NCc2ccco2)cn3C)CC1	-	-	-	.	-
COc1ccccc1-c1nnc(Nc2nc3c(OC)cccc3s2)o1	-	214	-	-	.
COc1ccccc1C(=O)COC(=O)C1(C)CC1(Cl)Cl (configuration not stated)	.	.	-	60.2	-
COc1ccc(C2=Nc3ccccc3N(C(=O)c3ccc4ncccc4c3)C2C(=O)NC(C)(C)C)cc1 (configuration not stated)	.	.	34	.	.
COCn1c(COc2ccc3ccccc3c2)nc2ccccc21	-	?	.	79	?
O=C(Nc1ccc2nc3n(c(=O)c2c1)CCCC3)c1cccc(F)c1	-	-	-	45	-
CNC(=O)C[C@@H]1CC[C@H]2[C@@H](COc3ccc(NC(=O)Nc4ccc(Cl)cc4)cc3C(=O)N2C)O1	.	.	.	-	.
C[C@H](CO)N1C[C@H](C)[C@H](CN(C)S(C)(=O)=O)Oc2c(NC(=O)c3nc4ccccc4s3)cccc2C1=O	.	.	.	-	.
Oc1ccccc1C=NCCCCCCN=Cc1ccccc1O	-	-	-	-	-
O=C1/C(=C/c2ccc(Cl)cc2)SC(=S)N1CCC(=O)N1CCCCC1CCO (configuration not stated)	-	-	-	-	-
O=C(Nc1ccc2c(c1)CCCN2C(=O)c1cccs1)c1ccccc1	-	-	-	-	-
CCc1ccccc1NC1Nc2cc(C)nn2S1 (configuration not stated)	-	-	-	.	-
SMILES	HSF1 inh	HSF-1 act	Wnt bcat act	esBAF inh	MITF TRPM1 HTS
COc1ccc(NC(=O)N(C)C[C@H]2Oc3ccc(NS(=O)(=O)c4ccc(C)cc4)cc3CC(=O)N([C@@H](C)CO)C[C@@H]2C)cc1	.	.	.	-	.
CCOC(=O)C1CCN(C(=O)c2cc(COc3ccc(OC)c4ccccc34)on2)CC1	-	-	40	57	-
Cc1ccc2c(C)c(C(=O)N(Cc3ccncc3)CC3CCCO3)oc2c1C (configuration not stated)	-	-	-	-	-
O=C(C[C@@H]1C=C[C@@H](NS(=O)(=O)c2ccc(F)cc2)[C@H](CO)O1)N1CCN(c2ccccc2)CC1	.	.	.	-	.
COc1ccccc1N=c1oc2c(OC)cccc2cc1C(=O)NCc1ccco1	-	-	.	52	-
CN(C)CC#Cc1ccc([C@H]2[C@@H](CO)N3CCCCN(S(=O)(=O)c4ccccc4)C[C@H]23)cc1	.	.	.	-	.

Compound activity: PubChem, Broad Institute
